In ChEMBL document CHEMBL1961873, “Compounds: GSK PKIS; Assays: Nanosyn kinase panel” (2012) one finds inhibition data, which are given here for six compounds.

Assay [1] has as its target Rho-associated protein kinase 1 (Homo sapiens) (UniProt Q13464). The following applies: at 1 µM.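 Also: reported values are mean percent inhibition of ROCK1.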
Assay [2] has as its target Rho-associated protein kinase 2 (Homo sapiens) (UniProt O75116). The following applies: at 0.1 µM.
Assay [3] has the same target. The following applies: at 1 µM.
In assay [4] the target is Ribosomal protein S6 kinase alpha-1 (Homo sapiens) (UniProt Q15418). The following applies: at 0.1 µM.
The target is the same in assay [5]. The following applies: at 1 µM.
Assay [6] has as its target Ribosomal protein S6 kinase alpha-3 (Homo sapiens) (UniProt P51812). The following applies: at 0.1 µM.
Assay [7] shares this target. The following applies: at 1 µM.
The target of assay [8] is Ribosomal protein S6 kinase alpha-2 (Homo sapiens) (UniProt Q15349). The following applies: at 0.1 µM.
For assay [9] the target is unchanged. The following applies: at 1 µM.
For assay [10], the target named is Ribosomal protein S6 kinase alpha-6 (Homo sapiens) (UniProt Q9UK32). The following applies: at 0.1 µM.
For assay [11] the target is unchanged. The following applies: at 1 µM.
Assay [12] addresses T1, Serine/threonine-protein kinase Sgk1 (Homo sapiens) (UniProt O00141).
T1 sequence (whole entry): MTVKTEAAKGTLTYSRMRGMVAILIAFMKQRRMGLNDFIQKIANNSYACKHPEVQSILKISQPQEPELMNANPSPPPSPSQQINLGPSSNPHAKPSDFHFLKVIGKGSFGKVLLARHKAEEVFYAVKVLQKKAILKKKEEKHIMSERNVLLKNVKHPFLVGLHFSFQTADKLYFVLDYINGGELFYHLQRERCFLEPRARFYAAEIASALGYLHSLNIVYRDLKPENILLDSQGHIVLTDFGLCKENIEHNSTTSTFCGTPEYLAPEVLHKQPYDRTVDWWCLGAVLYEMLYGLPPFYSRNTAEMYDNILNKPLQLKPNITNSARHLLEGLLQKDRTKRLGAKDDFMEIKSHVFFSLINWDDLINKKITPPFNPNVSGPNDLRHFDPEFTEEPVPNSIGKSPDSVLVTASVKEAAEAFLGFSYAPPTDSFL
The following applies: at 0.1 µM.

The target of assay [13] is T1, Serine/threonine-protein kinase Sgk1 (Homo sapiens). The following applies: at 1 µM.
Assay [14] has as its target T2, Serine/threonine-protein kinase Sgk2 (Homo sapiens) (UniProt Q9HBY8).
T2 sequence (whole entry): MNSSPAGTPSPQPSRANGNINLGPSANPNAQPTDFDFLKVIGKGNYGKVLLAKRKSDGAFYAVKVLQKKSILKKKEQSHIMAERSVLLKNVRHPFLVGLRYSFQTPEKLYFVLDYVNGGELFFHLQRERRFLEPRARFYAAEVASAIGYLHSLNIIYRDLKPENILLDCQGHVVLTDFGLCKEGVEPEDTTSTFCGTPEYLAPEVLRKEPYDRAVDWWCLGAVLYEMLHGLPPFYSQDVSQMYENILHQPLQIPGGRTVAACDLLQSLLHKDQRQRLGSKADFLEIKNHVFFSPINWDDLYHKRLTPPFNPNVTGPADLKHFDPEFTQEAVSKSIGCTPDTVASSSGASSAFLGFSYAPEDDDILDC
The following applies: at 0.1 µM.

In assay [15] the target is T2, Serine/threonine-protein kinase Sgk2 (Homo sapiens). The following applies: at 1 µM.
In assay [16] the target is T3, Serine/threonine-protein kinase Sgk3 (Homo sapiens) (UniProt Q96BR1).
T3 sequence (whole entry): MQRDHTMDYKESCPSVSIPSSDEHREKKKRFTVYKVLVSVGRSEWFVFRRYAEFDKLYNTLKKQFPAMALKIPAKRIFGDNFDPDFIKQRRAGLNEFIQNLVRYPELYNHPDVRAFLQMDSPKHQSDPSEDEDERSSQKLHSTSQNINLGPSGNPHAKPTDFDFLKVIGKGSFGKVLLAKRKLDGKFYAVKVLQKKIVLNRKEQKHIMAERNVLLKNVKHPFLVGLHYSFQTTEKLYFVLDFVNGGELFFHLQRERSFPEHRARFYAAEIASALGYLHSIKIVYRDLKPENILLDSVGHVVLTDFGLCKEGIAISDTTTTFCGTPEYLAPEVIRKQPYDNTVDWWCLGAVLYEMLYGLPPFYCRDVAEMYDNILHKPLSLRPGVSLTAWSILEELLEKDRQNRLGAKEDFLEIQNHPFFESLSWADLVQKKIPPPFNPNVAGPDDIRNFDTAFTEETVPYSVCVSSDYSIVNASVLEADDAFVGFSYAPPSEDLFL
The following applies: at 0.1 µM.

In assay [17] the target is T3, Serine/threonine-protein kinase Sgk3 (Homo sapiens). The following applies: at 1 µM.
Assay [18] concerns the target 5'-AMP-activated protein kinase catalytic subunit alpha-1 (Homo sapiens) (UniProt Q13131). The following applies: at 0.1 µM.
Assay [19] has the same target. The following applies: at 1 µM.
In assay [20] the target is 5'-AMP-activated protein kinase catalytic subunit alpha-2 (Homo sapiens) (UniProt P54646). The following applies: at 0.1 µM.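 Also: mean inhibition measured on the AMPK complex of alpha2, beta1 and gamma1 subunits.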
Sequence of 5'-AMP-activated protein kinase catalytic subunit alpha-2 (Homo sapiens) (P54646 whole entry, looked up): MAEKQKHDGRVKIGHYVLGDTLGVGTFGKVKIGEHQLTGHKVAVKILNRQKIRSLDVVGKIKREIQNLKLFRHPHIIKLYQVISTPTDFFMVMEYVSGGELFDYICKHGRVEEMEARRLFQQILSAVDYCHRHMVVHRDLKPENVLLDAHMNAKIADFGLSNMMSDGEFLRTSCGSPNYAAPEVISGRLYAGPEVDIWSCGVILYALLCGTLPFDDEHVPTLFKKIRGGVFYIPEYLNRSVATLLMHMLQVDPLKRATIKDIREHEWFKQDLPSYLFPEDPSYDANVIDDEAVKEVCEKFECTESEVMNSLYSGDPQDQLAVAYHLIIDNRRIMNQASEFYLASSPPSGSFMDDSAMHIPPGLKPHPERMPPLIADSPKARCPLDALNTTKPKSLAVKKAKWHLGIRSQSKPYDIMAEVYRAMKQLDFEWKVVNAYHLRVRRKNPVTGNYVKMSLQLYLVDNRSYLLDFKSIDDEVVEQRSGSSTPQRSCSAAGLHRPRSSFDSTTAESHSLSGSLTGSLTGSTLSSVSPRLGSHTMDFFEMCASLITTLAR

Sequence of Ribosomal protein S6 kinase alpha-1 (Homo sapiens) (Q15418 whole entry): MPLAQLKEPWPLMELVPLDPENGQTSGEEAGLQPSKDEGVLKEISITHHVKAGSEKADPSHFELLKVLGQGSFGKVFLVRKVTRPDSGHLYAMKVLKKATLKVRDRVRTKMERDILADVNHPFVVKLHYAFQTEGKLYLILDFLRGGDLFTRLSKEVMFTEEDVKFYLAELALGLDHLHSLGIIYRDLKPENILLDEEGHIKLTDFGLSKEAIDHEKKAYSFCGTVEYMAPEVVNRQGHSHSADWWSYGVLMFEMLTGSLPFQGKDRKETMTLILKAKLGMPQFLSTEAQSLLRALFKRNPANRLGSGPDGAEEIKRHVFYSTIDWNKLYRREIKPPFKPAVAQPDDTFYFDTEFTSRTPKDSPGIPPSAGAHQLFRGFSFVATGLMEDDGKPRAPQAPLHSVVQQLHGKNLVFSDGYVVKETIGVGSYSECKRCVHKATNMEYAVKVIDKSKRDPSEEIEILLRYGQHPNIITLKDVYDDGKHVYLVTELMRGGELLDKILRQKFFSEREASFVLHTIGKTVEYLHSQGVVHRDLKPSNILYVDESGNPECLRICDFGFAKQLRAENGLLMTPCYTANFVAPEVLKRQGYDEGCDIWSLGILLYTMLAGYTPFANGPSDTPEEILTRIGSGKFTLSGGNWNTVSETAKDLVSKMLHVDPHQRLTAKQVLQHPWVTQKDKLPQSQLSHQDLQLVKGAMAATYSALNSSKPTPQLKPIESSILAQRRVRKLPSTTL
Sequence of Ribosomal protein S6 kinase alpha-6 (Homo sapiens) (Q9UK32 whole entry): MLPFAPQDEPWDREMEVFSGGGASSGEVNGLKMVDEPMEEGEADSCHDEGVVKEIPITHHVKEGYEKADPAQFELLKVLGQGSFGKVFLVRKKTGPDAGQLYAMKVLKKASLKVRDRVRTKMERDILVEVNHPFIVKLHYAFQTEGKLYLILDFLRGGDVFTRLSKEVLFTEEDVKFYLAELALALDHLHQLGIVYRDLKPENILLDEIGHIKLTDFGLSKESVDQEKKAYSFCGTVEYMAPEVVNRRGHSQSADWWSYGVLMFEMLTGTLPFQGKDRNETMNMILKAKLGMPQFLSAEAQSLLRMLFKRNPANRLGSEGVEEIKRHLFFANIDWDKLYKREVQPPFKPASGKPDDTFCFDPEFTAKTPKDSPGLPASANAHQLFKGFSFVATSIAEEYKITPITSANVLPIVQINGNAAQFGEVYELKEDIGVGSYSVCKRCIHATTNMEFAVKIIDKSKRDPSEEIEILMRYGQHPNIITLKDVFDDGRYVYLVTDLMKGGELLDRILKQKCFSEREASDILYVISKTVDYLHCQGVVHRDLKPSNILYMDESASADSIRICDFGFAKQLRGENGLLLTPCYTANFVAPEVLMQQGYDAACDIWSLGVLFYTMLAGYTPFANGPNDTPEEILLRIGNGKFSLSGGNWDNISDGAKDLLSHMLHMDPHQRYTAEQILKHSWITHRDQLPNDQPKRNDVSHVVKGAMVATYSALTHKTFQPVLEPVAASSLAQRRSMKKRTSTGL
Sequence of Ribosomal protein S6 kinase alpha-3 (Homo sapiens) (P51812 whole entry): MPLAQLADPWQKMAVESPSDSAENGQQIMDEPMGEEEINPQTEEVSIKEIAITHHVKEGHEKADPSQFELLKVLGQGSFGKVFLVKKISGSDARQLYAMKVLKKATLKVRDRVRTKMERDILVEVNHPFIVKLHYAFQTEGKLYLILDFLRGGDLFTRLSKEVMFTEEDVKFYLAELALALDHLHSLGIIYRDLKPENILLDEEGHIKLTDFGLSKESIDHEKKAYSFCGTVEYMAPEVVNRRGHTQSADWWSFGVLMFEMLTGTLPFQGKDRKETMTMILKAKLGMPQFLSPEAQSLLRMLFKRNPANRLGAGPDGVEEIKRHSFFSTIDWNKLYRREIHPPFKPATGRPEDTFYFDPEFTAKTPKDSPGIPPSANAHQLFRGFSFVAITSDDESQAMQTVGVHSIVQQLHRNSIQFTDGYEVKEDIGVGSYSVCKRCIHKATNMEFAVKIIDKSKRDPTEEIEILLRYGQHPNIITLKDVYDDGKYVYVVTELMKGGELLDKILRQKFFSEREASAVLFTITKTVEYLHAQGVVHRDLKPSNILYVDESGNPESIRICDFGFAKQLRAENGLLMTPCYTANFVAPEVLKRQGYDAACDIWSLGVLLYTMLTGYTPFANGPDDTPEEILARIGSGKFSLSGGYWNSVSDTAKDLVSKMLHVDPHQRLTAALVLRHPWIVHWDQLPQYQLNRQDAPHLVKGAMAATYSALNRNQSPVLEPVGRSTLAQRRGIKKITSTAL
Sequence of 5'-AMP-activated protein kinase catalytic subunit alpha-1 (Homo sapiens) (Q13131 whole entry, looked up): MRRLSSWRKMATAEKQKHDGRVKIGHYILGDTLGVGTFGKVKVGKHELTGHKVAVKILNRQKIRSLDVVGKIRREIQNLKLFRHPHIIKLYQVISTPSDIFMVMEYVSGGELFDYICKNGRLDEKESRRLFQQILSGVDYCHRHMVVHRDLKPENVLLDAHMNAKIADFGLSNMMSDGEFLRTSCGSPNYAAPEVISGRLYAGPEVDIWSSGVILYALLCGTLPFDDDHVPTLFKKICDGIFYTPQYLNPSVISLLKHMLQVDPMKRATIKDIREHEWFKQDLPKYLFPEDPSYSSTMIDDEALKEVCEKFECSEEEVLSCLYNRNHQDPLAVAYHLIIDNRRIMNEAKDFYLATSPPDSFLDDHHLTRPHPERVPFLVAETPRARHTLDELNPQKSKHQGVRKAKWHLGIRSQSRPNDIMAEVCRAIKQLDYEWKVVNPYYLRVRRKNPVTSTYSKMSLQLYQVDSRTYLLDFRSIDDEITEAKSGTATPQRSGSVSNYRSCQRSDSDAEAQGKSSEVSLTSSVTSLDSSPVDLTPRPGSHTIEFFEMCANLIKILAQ
Sequence of Ribosomal protein S6 kinase alpha-2 (Homo sapiens) (Q15349 whole entry): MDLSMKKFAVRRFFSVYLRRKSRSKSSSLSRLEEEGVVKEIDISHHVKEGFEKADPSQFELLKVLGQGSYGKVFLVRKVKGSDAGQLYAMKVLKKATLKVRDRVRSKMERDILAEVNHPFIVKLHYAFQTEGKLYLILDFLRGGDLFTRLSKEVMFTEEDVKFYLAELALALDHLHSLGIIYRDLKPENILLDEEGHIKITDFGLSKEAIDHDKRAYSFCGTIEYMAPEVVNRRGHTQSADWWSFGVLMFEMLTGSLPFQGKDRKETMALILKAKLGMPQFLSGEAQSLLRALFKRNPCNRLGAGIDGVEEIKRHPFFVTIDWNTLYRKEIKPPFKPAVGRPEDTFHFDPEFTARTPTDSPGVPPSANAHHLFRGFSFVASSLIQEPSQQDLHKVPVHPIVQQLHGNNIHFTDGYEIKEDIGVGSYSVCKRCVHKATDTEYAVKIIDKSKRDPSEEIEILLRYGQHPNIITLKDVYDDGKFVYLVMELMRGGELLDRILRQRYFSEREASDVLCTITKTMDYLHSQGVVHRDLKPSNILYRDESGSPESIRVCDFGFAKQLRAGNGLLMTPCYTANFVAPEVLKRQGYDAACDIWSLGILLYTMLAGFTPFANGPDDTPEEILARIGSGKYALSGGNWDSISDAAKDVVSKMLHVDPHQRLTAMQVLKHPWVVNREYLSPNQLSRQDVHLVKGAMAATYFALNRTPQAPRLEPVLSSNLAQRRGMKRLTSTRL

Turning to `Cc1ccc(NC(=O)c2ccoc2)cc1-c1ccc(C(=O)NCC2CC2)cc1`, the inhibition in assay [1] is -0.4%; in assay [2], 0.78%; in assay [3], -1.14%; in assay [4], 1.06%; in [5] it was 0.4%; in assay [6], -0.62%. The inhibition was 0.11% in assay [7]; 2% in [8]; 1.72% in assay [9]; -0.1% in assay [10]; -0.14% in [11]; 0.63% in assay [12]. The inhibition in [13] is 0.73%; in [14], 2.95%; in [15], -0.89%; in assay [16], 7.71%; in [17], 3.98%; in [18], 0.17%. Also, the results for the inhibition in [19] and in [20] were 1.06% and -0.17%, respectively.
Take `O=C(Nc1ccc(Oc2ccc3[nH]c(NC(=O)c4ccccc4)nc3c2)cc1)Nc1cc(C(F)(F)F)ccc1F`: the inhibition amounted to 6.36% in [1]; 3.35% in [2]; 8.83% in [3]; 1.17% in assay [4]; 5.03% in [5]; 0.81% in assay [6]. Also, the inhibition in assay [7] turned out to be 1.47%; in assay [8], 3.12%; in assay [9], 20.5%; in assay [10], 1.69%; in [11] it was 2.72%; in assay [12], 1.68%. In addition, the inhibition stood at 3.96% in [13]; 2.66% in [14]; 4.13% in assay [15]; 1.78% in [16]; 2.24% in assay [17]; 2.87% in [18]. The inhibition turned out to be 2.98% in assay [19] and 0.79% in [20].
With `Cc1nnc(-c2ccc(C)c(-c3ccc(C(=O)NCc4ccc(Cl)cc4)cc3)c2)o1`, the inhibition came to 2.48% in assay [1]; 3.86% in [2]; 5.72% in assay [3]; 2.78% in [4]; 2.72% in assay [5]; 2% in assay [6]. In addition, the inhibition in assay [7] came to 2.89%; in [8] it was 3.07%; in assay [9] it was 3.77%; in assay [10], 1.59%; in assay [11], 2.38%; in [12], 5.07%. Further, the inhibition in assay [13] came to 3.26%; in assay [14], 2.67%; in [15], 6.19%; in [16] it was 1.38%; in assay [17], 5.66%; in assay [18] it was 2.95%. Moreover, the results for the inhibition in [19] and in assay [20] were 3.4% and 3.74%, respectively.
As for `CN(C)c1ccc2c(c1)/C(=C/Nc1ccc(S(N)(=O)=O)cc1)C(=O)N2`, the inhibition came out at 5.77% in assay [1]; 5.46% in assay [2]; 13.3% in assay [3]; 1.57% in assay [4]; 11.6% in assay [5]; 2.82% in [6]. The inhibition in assay [7] was 14.7%; in assay [8] it was 5.18%; in [9], 25.9%; in assay [10] it was 4.28%; in assay [11], 20.9%; in assay [12], 2.27%. Moreover, the inhibition in assay [13] was 5.38%; in assay [14], 0.91%; in assay [15] it was -1.11%; in assay [16], 1.07%; in assay [17], -1.85%; in [18] it was 10.2%. Moreover, the values for the inhibition in [19] and in assay [20] were 44.5% and 7.02%, respectively.
For `NC(=O)Cc1ccccc1Oc1nccc(-c2c(-c3ccc(F)cc3)ncn2C2CCNCC2)n1`, the inhibition in [1] is 1.73%; in assay [2], -0.06%; in assay [3] it was 0.19%; in assay [4] it was 1.2%; in assay [5], 0.63%; in [6], 0.99%. Besides, the inhibition in [7] is 1.35%; in [8], 1.2%; in [9] it was 3.57%; in [10], 1.6%; in assay [11], 2.01%; in [12], -0.43%. The inhibition in [13] came to 0.48%; in assay [14], 1.13%; in assay [15] it was 0.76%; in [16], 0.96%; in assay [17], 0.86%; in assay [18], 2.61%. The inhibition in [19] amounted to 1.44%; in [20] it was 1.24%.
Take `CN(c1ccc(NC(=O)Nc2c(Cl)cccc2Cl)cc1)c1ccnc(Nc2cccc(CS(C)(=O)=O)c2)n1`: the inhibition is 2.01% in [1]; 3.46% in assay [2]; 9.15% in [3]; 2.34% in [4]; 4.66% in assay [5]; 2.08% in assay [6]. For the same compound, the inhibition in [7] is 3.81%; in assay [8], -2.19%; in assay [9] it was 1.78%; in assay [10] it was 0.45%; in assay [11], 1.06%; in assay [12], 1.73%. Also, the inhibition in assay [13] amounted to 7.64%; in assay [14] it was 5.92%; in [15], 22.8%; in assay [16], 3.73%; in assay [17], 4.02%; in [18] it was 2.22%. Further, the inhibition in assay [19] was 3.05%; in assay [20], -0.21%.

One may read the inhibition as the relative decrease from the control value, in per cent.
